From PubChem BioAssay
The source made the active and inactive calls. Unless noted, the rule behind the calls is not given here.

How the values were obtained:
[1] = system: Wnt5a (protein binding on small-molecule microarray); assay: Wnt5a binders on small-molecule microarray, primary screen, biophysical, 635/667 nm fluorescence (AID 1142); details: 635 nm fluorescence, higher = more signal;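 note: fluorescence read at 667 nm with signal to noise per printed feature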
[2] = cell viability in Huh7 cells, primary screen, cytotoxicity control for HCV replication inhibitor project, CellTiter-Glo luminescence, basal, 48 h (AID 1143); details: Huh7 HCV replicon, higher = more signal, called active from +8 up or from −8 down;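 note: Huh7 hepatoma cells carrying a hepatitis C replication reporter with no stimulus; test concentration not given here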
[3] = P. aeruginosa biofilm formation inhibitors, primary screen, PAO1 strain, BacTiter-Glo luminescence, LB-PBS (AID 1144); details: 12 h, higher = more signal
[4] = CREB reporter modulators without forskolin, primary screen, cell-based, PC12, CRE-LacZ reporter, unstimulated (AID 1145); details: no forskolin, luminescence, 4.5 h, higher = more signal, called active from +8 up or from −8 down
[5] = CREB reporter modulators under forskolin, primary screen, cell-based, PC12, CRE-LacZ reporter, forskolin-stimulated (AID 1146); details: luminescence, 4.5 h, higher = more signal, called active from +8 up or from −8 down;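 note: PC12 cells with 6xCRE LacZ reporter stimulated by forskolin 10 µM; beta-galactosidase reporter signal reflecting CREB driven transcription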
[6] = molecular target: Streptavidin (Streptomyces avidinii) (UniProt P22629); assay: streptavidin binders on small-molecule microarray, primary screen, artefact control for SMM compound annotation, biophysical, 635/667 nm fluorescence (AID 1147); details: streptavidin binding, higher = more signal;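 note: signal reflects streptavidin binding to arrayed compounds as a control protein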
Sequence of Streptavidin (Streptomyces avidinii) (P22629 whole entry, looked up): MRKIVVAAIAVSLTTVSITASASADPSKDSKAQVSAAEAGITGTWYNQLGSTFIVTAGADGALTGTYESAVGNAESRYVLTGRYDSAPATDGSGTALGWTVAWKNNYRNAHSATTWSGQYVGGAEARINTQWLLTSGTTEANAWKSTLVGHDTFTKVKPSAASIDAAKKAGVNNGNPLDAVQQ

[7] = small-molecule binders of probe aInhba, primary screen, biochemical, small-molecule microarray, 635/667 nm fluorescence (AID 1148); details: higher = more signal;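 note: score merges 667nm spot fluorescence with signal-to-noise for antibody binding to printed compounds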
[8] = molecular target: Torsin-1A (Homo sapiens) (UniProt O14656); assay: torsin A binders from cell lysate, primary screen, small-molecule microarray, wild-type, 635/667 nm (AID 1149); details: COS7 hTOR1A-WT lysate, 635 nm fluorescence, higher = more signal
Sequence of Torsin-1A (Homo sapiens) (O14656 whole entry, looked up): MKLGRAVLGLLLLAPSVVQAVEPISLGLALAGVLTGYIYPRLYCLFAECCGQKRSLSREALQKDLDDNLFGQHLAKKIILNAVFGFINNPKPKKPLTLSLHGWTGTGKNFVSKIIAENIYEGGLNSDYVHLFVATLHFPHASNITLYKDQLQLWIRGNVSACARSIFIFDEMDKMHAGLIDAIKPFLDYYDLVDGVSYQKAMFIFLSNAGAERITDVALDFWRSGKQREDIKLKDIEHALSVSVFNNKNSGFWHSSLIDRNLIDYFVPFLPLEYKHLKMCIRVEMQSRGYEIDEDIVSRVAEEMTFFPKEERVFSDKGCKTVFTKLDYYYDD

[9] = molecular target: Torsin-1A (Homo sapiens) (UniProt O14656); assay: small-molecule binders of mutant TOR1A in lysate, primary screen, cell lysate, small-molecule microarray, COS7 lysate, 635/667 nm fluorescence (AID 1150); details: COS7 hTOR1A mutant lysate, 635 nm fluorescence, higher = more signal;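 note: score pools 667 nm emission and signal to noise measuring lysate protein binding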
[10] = system: Sonic hedgehog protein (Shh); assay: small-molecule binders of Shh protein, primary screen, biochemical, small-molecule microarray, 635/667 nm fluorescence (AID 1151); details: small-molecule microarray binding, 635 nm fluorescence; higher = more signal;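 note: Shh protein binding to compounds spotted on small-molecule microarray slides; score combines spot fluorescence intensity with signal-to-noise across triplicate slides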

For `[N-]=[N+]=NCc1ccccc1C[C@]1(C(=O)O)N=C(c2ccc(OCCCO)cc2)O[C@H]1c1ccccc1`, the composite z-score [1] was 0.0352, the z-score [2] was -0.881 (inactive) and the z-score [3] was -0.556 (inactive). The z-score [4] was -0.79 (inactive), the z-score [5] was 2.11 (inactive) and the composite z-score [6] was 0.807. It also gave a composite z-score [7] of 0.0566, a composite z-score [8] of 1.8 and a composite z-score [9] of 1.99. It also gave a composite z-score [10] of -0.474.

With `COCCOC(=O)N1C(=O)[C@@]2(c3cc(C#CCC(C(=O)OC)C(=O)OC)ccc31)[C@H](c1ccc(O)cc1)N1[C@H](c3ccccc3)[C@H](c3ccccc3)OC(=O)[C@H]1[C@@H]2C(N)=O` the composite z-score [1] was 0.641, the z-score [2] was -0.427 (inactive) and the z-score [3] was 0.075 (inactive). The z-score [4] was -0.329 (inactive), the z-score [5] was 0.305 (inactive) and the composite z-score [6] was 1.04. It also gave a composite z-score [7] of 0.215, a composite z-score [8] of 1.61 and a composite z-score [9] of 1.35. For the same molecule, the composite z-score [10] was 0.922.

In the case of `NCCCCCCNC(=O)[C@H]1C[C@H]2C(=O)NCC(=O)N2[C@H]1c1cccc(OCCO)c1`, the composite z-score [1] is reported as 0.363, the z-score [2] is reported as 0.0443 (inactive) and the z-score [3] is reported as 0.0567 (inactive). The z-score [4] was -0.675 (inactive), the z-score [5] was -0.405 (inactive) and the composite z-score [6] was 0.485. It also gave a composite z-score [7] of -0.128, a composite z-score [8] of 1.16 and a composite z-score [9] of 0.872. It also gave a composite z-score [10] of 1.61.

With `[N-]=[N+]=NCc1ccccc1C[C@]1(C(=O)O)N=C(c2ccc(OCCCO)cc2)O[C@H]1c1ccccc1CN=[N+]=[N-]` the composite z-score [1] was -0.0602, the z-score [2] was -1.42 (inactive) and the z-score [3] was -0.046 (inactive). For the same molecule, the z-score [4] was 2.87 (inactive), the z-score [5] was 2.69 (inactive) and the composite z-score [6] was 1.66. The composite z-score [7] was 0.0342, the composite z-score [8] was 0.171 and the composite z-score [9] was 0.48. The composite z-score [10] was -0.0214.

In the case of `CCOC(=O)C1=CC[C@@H](c2ccccc2)N(S(=O)(=O)c2ccc(C)cc2)[C@H]1C(=O)OCC`, the composite z-score [1] is reported as 0.3, the z-score [2] is reported as -4.23 (inactive) and the z-score [3] is reported as 1.43 (inactive). The z-score [4] was -0.415 (inactive), the z-score [5] was -0.76 (inactive) and the composite z-score [6] was 0.491. For the same molecule, the composite z-score [7] was 0.421, the composite z-score [8] was 0.59 and the composite z-score [9] was 0.523. It also gave a composite z-score [10] of -0.189.

For `O=C(CS)NCCCCCCNC(=O)[C@H]1C[C@H]2C(=O)N3CCC[C@H]3C(=O)N2[C@H]1c1cccc(OCCO)c1`, the composite z-score [1] was 0.35, the z-score [2] was -0.521 (inactive) and the z-score [3] was -0.357 (inactive). For the same molecule, the z-score [4] was 0.549 (inactive), the z-score [5] was 0.581 (inactive) and the composite z-score [6] was 0.359. It also gave a composite z-score [7] of -0.0917, a composite z-score [8] of 0.536 and a composite z-score [9] of 1.31. The composite z-score [10] was 1.52.

With `O=c1cccc(C=Cc2ccccc2)o1` the composite z-score [1] was -0.276, the z-score [2] was -0.273 (inactive) and the z-score [3] was -0.544 (inactive). For the same molecule, the z-score [4] was -0.676 (inactive), the z-score [5] was 0.801 (inactive) and the composite z-score [6] was -0.532. The composite z-score [7] was 0.144, the composite z-score [8] was -0.994 and the composite z-score [9] was -0.711. The composite z-score [10] was -0.604.

For `CCCC[C@H]1OB(O)C[C@H]2C1=C(C)C[C@H]1C(=O)N(Cc3ccccc3)C(=O)[C@H]12`, the composite z-score [1] was 0.34, the z-score [2] was 0.342 (inactive) and the z-score [3] was 0.464 (inactive). For the same molecule, the z-score [4] was -0.23 (inactive), the z-score [5] was -0.155 (inactive) and the composite z-score [6] was -0.0276. The composite z-score [7] was -0.122, the composite z-score [8] was 0.358 and the composite z-score [9] was 0.528. It also gave a composite z-score [10] of 1.01.

In the case of `O=C(CS)NCCCCCCNC(=O)[C@H]1C[C@H]2C(=O)NCC(=O)N2[C@H]1c1ccc(O)cc1`, the composite z-score [1] is reported as -0.319, the z-score [2] is reported as 0.0181 (inactive) and the z-score [3] is reported as -0.333 (inactive). The z-score [4] was 0.692 (inactive), the z-score [5] was 0.551 (inactive) and the composite z-score [6] was -0.406. It also gave a composite z-score [7] of -0.188, a composite z-score [8] of -0.21 and a composite z-score [9] of -0.14. For the same molecule, the composite z-score [10] was 0.518.

With `N#Cc1ccc(NN2C(C(O)c3cccs3)C=CC3C(=O)N(c4ccccc4)C(=O)C32)cc1` (stereo not given) the composite z-score [1] was 0.128, the z-score [2] was -0.0331 (inactive) and the z-score [3] was -1.34 (inactive). The z-score [4] was -0.329 (inactive), the z-score [5] was -0.224 (inactive) and the composite z-score [6] was 0.943. It also gave a composite z-score [7] of 0.109, a composite z-score [8] of 0.733 and a composite z-score [9] of 0.812. The composite z-score [10] was -0.318.

With `[N-]=[N+]=NCc1ccccc1[C@@H]1OC(c2ccc(OCCCO)cc2)=N[C@]1(Cc1ccccc1)C(=O)N1CCCCC1` the composite z-score [1] was 0.663, the z-score [2] was -3.77 (inactive) and the z-score [3] was -0.641 (inactive). For the same molecule, the z-score [4] was 1.56 (inactive), the z-score [5] was -0.546 (inactive) and the composite z-score [6] was 0.466. The composite z-score [7] was 0.288, the composite z-score [8] was -0.451 and the composite z-score [9] was -0.271. For the same molecule, the composite z-score [10] was 0.0721.

For `CCCN1C(=O)[C@]2(COC(c3ccc(OCCCO)cc3)=N2)Cc2ccccc21`, the composite z-score [1] was 0.526, the z-score [2] was -1.62 (inactive) and the z-score [3] was 0.786 (inactive). For the same molecule, the z-score [4] was 0.913 (inactive), the z-score [5] was -1.39 (inactive) and the composite z-score [6] was 0.0066. The composite z-score [7] was 0.0756, the composite z-score [8] was 0.416 and the composite z-score [9] was 0.01. The composite z-score [10] was 0.184.

With `COCCOC(=O)N1C(=O)[C@@]2(c3cc(C#CCC(C(=O)OC)C(=O)OC)ccc31)[C@H](C(=O)N1CCCCCCC1)[C@H]1C(=O)O[C@H](c3ccccc3)[C@H](c3ccccc3)N1[C@@H]2c1ccc(OCCO)cc1` the composite z-score [1] was 1.42, the z-score [2] was -2.31 (inactive) and the z-score [3] was -1.02 (inactive). For the same molecule, the z-score [4] was -1.15 (inactive), the z-score [5] was -0.0519 (inactive) and the composite z-score [6] was 3.01. For the same molecule, the composite z-score [7] was 1.69, the composite z-score [8] was 2.01 and the composite z-score [9] was 1.87. The composite z-score [10] was 2.32.

In the case of `COCCOC(=O)N1C(=O)[C@@]2(c3cc(C#CCC(C(=O)OC)C(=O)OC)ccc31)[C@H](C(=O)N1CCN(c3ncccn3)CC1)[C@H]1C(=O)O[C@H](c3ccccc3)[C@H](c3ccccc3)N1[C@@H]2c1ccc(OCCO)cc1`, the composite z-score [1] is reported as 0.148, the z-score [2] is reported as -3.18 (inactive) and the z-score [3] is reported as -1.66 (inactive). For the same molecule, the z-score [4] was -1.83 (inactive), the z-score [5] was -1.08 (inactive) and the composite z-score [6] was 0.392. For the same molecule, the composite z-score [7] was -0.0221, the composite z-score [8] was 0.2 and the composite z-score [9] was 0.542. It also gave a composite z-score [10] of 1.3.
